GDH-TPI counter = GDH-TPI coupling enzyme inhibitors, primary screen, artefact control for M. tuberculosis FBA inhibitor project, biochemical, absorbance, full deck; 360,000 tested, 1.2% active; GDH-TPI coupled enzyme counterscreen, NADH absorbance; inhibition, % at 4.8 µM; in the data active = inhibition above about 30%;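 also: 0% = DMSO wells and 100% = wells lacking the enzyme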
Vc quorum ag = inducers of Vibrio cholerae quorum light production without autoinducers, primary screen, BH1578 luxS cqsA deficient, single point; V. cholerae BH1578 lux reporter, luminescence, 6 h; activation, % at 18.7 µM; 350,000 tested, 0.16% active; AID 588436, 2011; in the data active = activation mostly above about 9.7%, no sharp cut-off
RecA intein inh = Mtb RecA intein splicing inhibitors, primary screen, biochemical, fluorescence, HTS | AID 2221, 2009 | inhibition, % (test concentration not listed) | cell-free RecA intein splicing | Protein RecA (Mycobacterium tuberculosis (strain ATCC 25618 / H37Rv)), P9WHJ3 | 290,000 tested, 0.75% active; in the data active = inhibition above about 30%;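 also: 0% = vehicle wells and 100% = reference inhibitor control wells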
Rv3671c inh = Rv3671c serine protease inhibitors, primary screen, biochemical, fluorescence polarization, M. tuberculosis H37Rv; inhibition, % at 5.96 µM; AID 2606, 2010; P9WHR9; 320,000 tested, 0.048% active; in the data active = inhibition above about 38%;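 also: extracellular domain of Rv3671c used as enzyme; 0% = enzyme with DMSO and 100% = no enzyme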
UGM FP inh = M. tuberculosis UGM enzyme inhibitors, primary screen, biochemical, fluorescence polarization, single point; 320,000 tested, 0.06% active; purified UGM, fluorescence polarization probe displacement; inhibition, % at 10 µM; AID 504406, 2011; UDP-galactopyranose mutase (Mycobacterium tuberculosis (strain ATCC 25618 / H37Rv)), …; in the data active = inhibition above about 10%, passing the limit was not always enough
Target sequence (P9WIQ1 whole entry, looked up): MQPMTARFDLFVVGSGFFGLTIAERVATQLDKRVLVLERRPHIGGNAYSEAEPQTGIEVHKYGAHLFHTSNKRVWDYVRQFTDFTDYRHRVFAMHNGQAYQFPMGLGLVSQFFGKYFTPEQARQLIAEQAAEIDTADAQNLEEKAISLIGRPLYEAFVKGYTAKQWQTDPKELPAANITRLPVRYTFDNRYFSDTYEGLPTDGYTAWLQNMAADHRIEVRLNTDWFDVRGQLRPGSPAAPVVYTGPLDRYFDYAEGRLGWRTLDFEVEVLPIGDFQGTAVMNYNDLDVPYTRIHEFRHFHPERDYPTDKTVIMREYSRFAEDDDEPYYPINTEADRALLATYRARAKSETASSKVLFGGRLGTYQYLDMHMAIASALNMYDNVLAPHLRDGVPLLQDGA
Mtb FBA inh = Mtb FBA enzyme inhibitors, primary screen, biochemical, fluorescence, strain H37Rv. Fructose-bisphosphate aldolase (Mycobacterium tuberculosis (strain ATCC 25618 / H37Rv)), …. purified M. tuberculosis FBA, fluorescence read-out. inhibition, % at 1 µM. 360,000 tested, 2.3% active; in the data active = inhibition above about 27%;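 also: 0% = vehicle and 100% = reference inhibitor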
An asterisk follows results filed as active; i = inactive; x = no result given; + = active, no number. Most compounds without a hit are left out; they make up all but 4.1% or so of the library.

SMILES | GDH-TPI counter | Vc quorum ag | RecA intein inh | Rv3671c inh | UGM FP inh | Mtb FBA inh
Cc1ccc2nc3c(cc(C#N)c(=N)n3Cc3cccnc3)c(=O)n2c1 | x | x | -27 | -4 | -1 | x
O=[N+]([O-])c1cc(S(=O)(=O)Oc2ccccc2)ccc1Cl | 0 | -1 | x | x | x | 5
O=C(NCc1cccnc1)[C@@H]1CC=C[C@@H]2CCN(Cc3ccccc3)C(=O)[C@@H]21 | 6 | -2 | 2 | 2 | 4 | 4
Cc1ccc2nc3c(cc(C(=O)NCCCn4ccnc4)n3C)c(=O)n2c1 | 16 | i | i | 3 | -2 | +
Cc1ccc(OCC(=O)N/N=C/C=C/c2ccco2)cc1C | 37* | 0 | 5 | -3 | 2 | -2
CC(=O)c1sc2nc(-c3cccs3)cc(C(F)(F)F)c2c1N | 18 | x | -4 | 6 | -1 | +
Nc1cc2[nH]c(=O)c3ccccc3c2cc1Br | 21 | x | x | x | x | 11
CNC(=O)/C(C#N)=C/c1ccc(-c2ccccc2[N+](=O)[O-])o1 | 21 | -1 | 6 | -1 | -3 | 0
Clc1ccc2nnnc(-c3ccccc3)c2c1 | -3 | i | 56* | -6 | 0 | 1
CCC(C)NS(=O)(=O)c1ccc(NC(=O)CNCc2cccs2)cc1 (centres undefined) | 0 | 0 | x | x | x | -1
CC(C)(C)c1ccc(/C=C2/SC(N3CCCC3)=NC2=O)cc1 | 37* | -1 | 17 | 1 | -1 | -1
CC1=NN(c2ccccc2)C(=O)/C1=C/c1c(O)[nH]c(=S)[nH]c1=O | -2 | -1 | 20 | -5 | 0 | -1
COc1cccc(C(=O)N/N=C/C(Br)=C/c2ccccc2)c1 | 40* | -1 | 6 | -7 | -1 | 2
O=C(Nc1ccc(-c2nnc(-c3ccccc3)o2)cc1)C(F)(F)F | 7 | i | 0 | -5 | -1 | 1
O=C(N/N=C/c1cccn1-c1ccc([N+](=O)[O-])cc1)c1cccnc1 | 53* | -1 | -6 | 2 | -2 | -8
CCC(=O)N(CCc1ccccc1C)Cc1cc2ccc(C)cc2[nH]c1=O | 13 | i | -2 | -6 | -1 | 1
Cc1ccc(OCCn2cnc3cc([N+](=O)[O-])ccc3c2=O)cc1 | 0 | i | -5 | -1 | -1 | 3
O=C(Nc1ccc(S(=O)(=O)N2CCOCC2)cc1)c1ccc([N+](=O)[O-])o1 | 32* | 0 | -3 | -2 | 0 | -1
NC(=S)N=Nc1c(O)[nH]c2ccccc12 | 28 | 0 | 5 | 1 | x | -3
O=C(Nc1cc(S(=O)(=O)N2CCCCC2)ccc1O)c1ccccc1NS(=O)(=O)c1ccc(F)cc1 | 3 | -1 | 7 | -28 | -1 | 11
Nc1ccc2ccc3cccc[n+]3c2c1 | 10 | i | i | -16 | 63* | -5
CC(=O)Nc1ccc(NC(=O)CS(=O)(=O)c2cn(CC(=O)N3CCC(C)CC3)c3ccccc23)cc1 | 10 | -1 | 1 | 4 | 0 | -1
N=c1oc2ccccc2cc1C(=O)Nc1ccc(F)cc1 | 4 | i | 0 | x | -5 | 64*
CC(C)(C)OC(=O)N[C@@H](Cc1ccccc1)C(=O)N[C@@H](CO)[C@H](O)[C@@H]1C[C@@H]1C(=O)NC1CC1 | 2 | i | -11 | -2 | 3 | 2
COc1cccc(OC)c1C(=O)Nc1ccc2c3c(cccc13)CC2 | 0 | 17* | 8 | 1 | 0 | -2
SMILES | GDH-TPI counter | Vc quorum ag | RecA intein inh | Rv3671c inh | UGM FP inh | Mtb FBA inh
COc1ccccc1-n1c(O)c(C=Nc2c(C)n(C)n(-c3ccccc3)c2=O)c(=O)[nH]c1=O | 37* | -4 | -3 | -11 | -2 | -6
Cc1ccc(N2CCN(S(=O)(=O)c3c(C)nc4scc(C)n4c3=O)CC2)c(C)c1 | 31* | 1 | 6 | 0 | 2 | -5
CC(C)(NO)/C(=N\O)c1ccccc1 | -6 | i | -3 | -2 | 1 | 54*
Cc1nc2ccccn2c1C(=O)N/N=C/c1cc(C)n(-c2ccc(Br)cc2)c1C | 37* | i | 5 | 0 | -1 | 0
CC(C)NC(=O)c1cc2c(-c3ccc(Cl)cc3)nn(C)c2s1 | 2 | 2 | 1 | -9 | -1 | 12
CN1CCN(c2ccc(-c3ccc4ccccc4n3)cc2)CC1 | 16 | -2 | -3 | x | x | 8
COc1cc(-c2ccc3oc(-c4cccc(C)c4)c(C#CC4(O)CCCCC4)c3c2)cc(OC)c1OC | 35* | -5 | x | -27 | 0 | 117*
O=[N+]([O-])c1ccc2nc(-c3ccc(Cl)cc3)n(OCc3ccccc3)c2c1 | 34* | 0 | 7 | 5 | 0 | -1
COc1ccccc1N1CCN(C(c2cc3cc(C)ccc3[nH]c2=O)c2nnnn2C2CCCC2)CC1 (centres undefined) | -1 | 2 | -3 | -5 | 0 | -1
Nc1c(S(=O)(=O)c2ccccc2)c2nc3ccccc3nc2n1/N=C/c1ccco1 | 21 | i | 9 | -1 | -2 | 17
CC(C)n1c(SCC(=O)NCc2ccco2)nnc1C1CC1 | -1 | 0 | -2 | 3 | -1 | 1
CCCN(CCC)CC(O)Cn1c2ccccc2c2ccccc21 (centres undefined) | -1 | 0 | -1 | 2 | 0 | 0
COc1ccc(-c2ccc3oc(-c4ccc(OC)cc4)c(-c4ccc(OC)cc4)c3c2)cc1 | 10 | 6 | -1 | 0 | -1 | -2
CCOC(=O)c1cnc2ccc(C(=O)OC)cc2c1NCCCN1CCOCC1 | 53* | 0 | -4 | x | 1 | 19
C/C(=N\NC(=O)c1ccc(Cl)cc1)c1cccs1 | 41* | -6 | 1 | x | x | 3
CC(=O)c1ccc(N2CCN(C(=O)c3ccc4c(=O)n(-c5ccccc5)c(=O)[nH]c4c3)CC2)cc1 | 35* | i | 0 | -1 | 0 | 0
CCNc1nc(NCC)nc(N/N=C/c2ccc(N(C)C)cc2)n1 | 38* | 1 | x | -3 | 0 | 24
Cc1ccc(/C=C2\SC(N3CCCCC3)=NC2=O)cc1 | 32* | 1 | 0 | 7 | 1 | 2
COc1ccccc1CCc1nnc(CCC(=O)N(C)Cc2cccc3ncccc23)o1 | -2 | 0 | 2 | 9 | -1 | 159*
CCN(Cc1ccc2c(c1)OCO2)C(=O)CSc1nc(C)nc2sc(C)c(C)c12 | -8 | i | x | -9 | -1 | 0
O=C1CS/C(=N/N=C/c2cccs2)N1Cc1ccc(F)cc1 | 37* | i | 2 | 5 | 2 | -1
COc1cc(F)cc(-c2ccc3c(c2)c(C#Cc2ccsc2)c(-c2cc(OC)cc(OC)c2)n3C)c1 | 31* | 0 | x | -2 | 3 | 14
O=C(NCC1CCCO1)c1ccc2c(c1)N(Cc1ccccc1)CCS2 (centres undefined) | -8 | -2 | -6 | 10 | -3 | 141*

Compound activity deposited in PubChem by several laboratories.
